ChEMBL document CHEMBL2218924, “A broad activity screen in support of a chemogenomic map for kinase signalling research and drug discovery” (Biochem J, 2013)

Target: Tyrosine-protein kinase FRK (Homo sapiens) (UniProt P42685)
Settings: at 1 µM

Chain of Tyrosine-protein kinase FRK (Homo sapiens) (P42685 whole entry): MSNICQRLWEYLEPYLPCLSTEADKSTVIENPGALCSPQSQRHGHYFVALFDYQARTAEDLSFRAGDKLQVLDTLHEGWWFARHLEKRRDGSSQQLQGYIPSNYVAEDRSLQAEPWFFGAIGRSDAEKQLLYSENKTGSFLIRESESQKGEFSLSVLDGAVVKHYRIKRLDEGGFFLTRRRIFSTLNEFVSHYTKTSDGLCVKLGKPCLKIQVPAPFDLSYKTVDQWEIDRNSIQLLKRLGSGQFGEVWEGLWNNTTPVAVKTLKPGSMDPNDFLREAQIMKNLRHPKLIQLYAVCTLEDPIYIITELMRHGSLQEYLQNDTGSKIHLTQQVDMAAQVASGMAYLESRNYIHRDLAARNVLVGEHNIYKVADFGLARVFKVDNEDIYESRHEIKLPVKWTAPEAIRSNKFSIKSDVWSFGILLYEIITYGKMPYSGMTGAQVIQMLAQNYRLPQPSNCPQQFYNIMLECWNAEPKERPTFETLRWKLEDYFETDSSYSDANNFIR

SMILES | residual activity
CC(C)(C)n1nc(Cc2cccc3ccccc23)c2c(N)ncnc21 | 26%
O=C1Cc2c([nH]c3ccc(Br)cc23)-c2ccccc2N1 | 68%
COc1cc2nccc(Oc3ccc(NC(=O)Nc4cc(C)on4)c(Cl)c3)c2cc1OC | 2%
NC(=O)c1ccc(-c2nc(-c3ccc4c(c3)OCCO4)c(-c3ccccn3)[nH]2)cc1 | 98%

Target: Tyrosine-protein kinase FRK (Homo sapiens) (UniProt P42685)
Settings: at 10 µM

SMILES | residual activity
Nc1n[nH]c2nc3ccccc3nc12 | 92%
CCCC(=O)Oc1ccc2[nH]c(C(=O)c3cc4ccccc4[nH]3)cc2c1 | 85%
CC(C)[C@H](CO)Nc1nc(Nc2cc(N)cc(Cl)c2)c2ncn(C(C)C)c2n1 | 11%
O=C(c1ccccc1)c1ccc(N2CCOCC2)cc1O | 96%
COc1cc2nccc(Oc3ccc(NC(=S)NC(=O)c4ccccc4C)cc3)c2cc1OC | 1%
O=C1NC(=O)C(c2c[nH]c3ccccc23)=C1c1c[nH]c2ccccc12 | 41%
Nc1ncnc2c1c(-c1ccc(Oc3ccccc3)cc1)cn2C1CCCC1 | 2%
N#Cc1c(NC(=O)c2cccc3ccccc23)sc2c1CCCC2 | 100%
COc1cc2ncnc(Nc3cccc(Cl)c3)c2cc1OC | 6%
Nc1ncnc2c1cnn2-c1ccccc1 | 90%
O=C1C(Cl)=C(N2C(=O)CCC2=O)C(=O)c2ccccc21 | 96%
CCCCc1c(-c2ccc(O)cc2)[nH]c2nccnc12 | 25%
O=C1NC(=O)c2c1c1c3ccccc3[nH]c1n1cncc21 | 63%
CSc1nc(-c2ccc(F)cc2)c(-c2ccnc(NC(C)c3ccccc3)c2)[nH]1 (stereo not given) | 94%
CC(C)c1nn(-c2c(Cl)cccc2Cl)c2nc(Cc3ccc(OCCO)cc3)[nH]c(=O)c12 | 35%
O=c1cc(N2CCOCC2)oc2c1ccc1ccccc12 | 90%
O=c1cc(N2CCNCC2)oc2c(-c3ccccc3)cccc12 | 104%
Nc1ncnc2[nH]nc(Nc3ccc(F)cc3)c12 | 38%
NC(=O)Nc1sc(-c2ccc(F)cc2)cc1C(N)=O | 19%
O=C(O)/C=C/c1cc(Br)c(Br)c(Br)c1Br | 86%
Cn1sc(=O)n(Cc2ccccc2)c1=O | 92%
O=C1Nc2ccc(Cl)cc2/C1=C/c1cc(Cl)c(O)c(Cl)c1 | 5%
CC(C)(C)n1nc(Cc2cccc3ccccc23)c2c(N)ncnc21 | 0%
O=C1Cc2c([nH]c3ccc(Br)cc23)-c2ccccc2N1 | 40%
COc1cc2nccc(Oc3ccc(NC(=O)Nc4cc(C)on4)c(Cl)c3)c2cc1OC | -3%
NC(=O)c1ccc(-c2nc(-c3ccc4c(c3)OCCO4)c(-c3ccccn3)[nH]2)cc1 | 89%
